Screening data as filed in PubChem.
MgrA DNA FP: alters Staphylococcus aureus MgrA binding to DNA; actives 0.13% (n = 84,000); inhibition, % (test concentration not listed); fluorescence polarization; in the data active means inhibition above about 30%, passing the limit was not always enough;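 further: higher means less MgrA bound to DNA so lower polarization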
Numbers stand for hits; i = inactive; + = active, no number. The entries come from a sample that favours hits as a whole.

SMILES	MgrA DNA FP
c1coc(-c2nc3ccccc3nc2-c2ccco2)c1	i
CCOc1cccc(=O)c2c(C)n(-c3ccc(OC)cc3)c(C)c12	i
N#Cc1c(C(F)(F)F)cc(-c2cccs2)[nH]c1=O	i
CCSc1ccc2c3c(cccc13)C(=O)N(NCCO)C2=O	i
Cc1ccc(S(=O)(=O)/C(C#N)=C/C2=Cc3ccccc3OC2)cc1	62
COC(CNC(=O)/C=C1\Sc2ccccc2NC1=O)OC	i
COC(=O)C(CC(=O)c1cccc(C)c1)c1ccc(Cl)cc1 (stereo not given)	i
O=C1c2ccccc2CC1Sc1nnc(-c2ccco2)c(-c2ccco2)n1 (stereo not given)	96
Cc1ccc(S(=O)(=O)/C(C#N)=C/c2ccccc2)cc1	i
N#CCS(=O)(=O)c1ccc(F)cc1	i
O=C1NC(=Nc2ccccc2)S/C1=C/c1cc(Br)cc(Cl)c1O	i
O=C(c1ccccc1)c1ccc2nc(-c3ccco3)c(-c3ccco3)nc2c1	63.4
CC(C)=C1C(=O)N(c2ccccc2)C(=S)N1c1ccccc1	i
O=C(/C=C/Nc1cccc(C(F)(F)F)c1)c1ccco1	i
COC(=O)[n+]1ccc(N2CCOCC2)cc1	i
Cc1[nH]c2ccc(C(=O)O)cc2c1CC(=O)O	i
Cc1ccc2c(c1)c(C)cc(=O)n2CCC(=O)O	i
COC(=O)C1CCN(C(=O)CCOc2ccc(OC)cc2)CC1	i
CCOc1cccc(=[O+]CC)c2c(C)oc(C)c12	63.0
CC(C)C1Nc2ccc(C(=O)O)cc2C2C=CCC21 (stereo not given)	i
N#Cc1c(-c2ccco2)cc(-c2cccs2)[nH]c1=O	55
CCN(CC)Cc1cc(O)c(CN(CC)CC)cc1O	60
COc1cccc(NC(=S)Nc2ccc(N(C)C)cc2)c1	i
Cc1ccc(/C=C2\CC/C(=C\c3ccc(C)o3)C2=O)o1	i
CNC(=S)Nc1ccc(C)cc1	i
SMILES	MgrA DNA FP
CCCCC1CCC(C(=O)Nc2noc3ccccc23)CC1 (stereo not given)	i
Cc1ccc(/C=C2/SC(=S)N(CCc3ccc(Cl)cc3)C2=O)o1	i
COC(=O)c1ccc2c(=O)n3nc(N)sc3nc2c1	i
CCOC(=O)c1cnn2c(NC(=O)c3c(Br)cnn3C)c(C#N)nnc12	i
O=C(O)C1Nc2ccccc2C2C=CCC12 (stereo not given)	i
Cc1ccc(N2C(=O)NC(=O)/C(=C\c3ccc(-c4ccccc4C(=O)O)o3)C2=O)cc1	i
O=C(c1cccs1)N1CCc2sccc2C1c1ccc(Cl)cc1 (stereo not given)	i
O=C(c1ccccc1)c1cccc([N+](=O)[O-])c1	i
O=C(NC1(C(=O)O)CC1)OCC1c2ccccc2-c2ccccc21	i
COc1cc(OC)cc(C(=O)NC(=S)Nc2cccc(-c3nc4ccccc4o3)c2C)c1	i
NC(=O)CC(c1ccccc1)c1ccc2c(c1)OCO2 (stereo not given)	i
S=C(NCc1ccco1)Nc1ccc2nc(-c3ccccn3)c(-c3ccccn3)nc2c1	i
CCC(C)N1C(=O)/C(=C\c2cnn(-c3ccccc3)c2)C(=O)NC1=S (stereo not given)	63
Cc1cc(C)nc(SCC(=O)NC2CCCCC2)n1	i
O=C(O)c1cccc(-n2cccc2)c1	i
C=C(C)C1Cc2cc3ccc(=O)oc3cc2O1 (stereo not given)	i
Cc1ccc(NC(=O)c2c(-c3ccccc3Cl)noc2C)cc1F	i
CN1C(=O)/C(=c2/[nH][nH]c(=O)/c2=C\C=C\c2ccccc2)C(=O)c2ccccc21	56
CC1(C)CC(=O)c2c(S(C)(=O)=O)sc(C#N)c2C1	i
O=C1c2ccccc2C(=O)C1(Nc1ccccc1)c1ccccc1	i
COC(=O)C1=C(C)N(c2ccc(N(C)C)cc2)C(C)=C(C(=O)OC)C1c1ccccc1	i
CCN(CC)CCSc1nc2ccc(OC)cc2[nH]1	i
COC(=O)C(C(=O)OC)C(Nc1ccccc1)c1ccccc1 (stereo not given)	101
O=C(CSc1nnc(-c2ccco2)c(-c2ccco2)n1)N1c2ccccc2Sc2ccc(Cl)cc21	i
O=C1C=C(C(F)(F)F)c2ccc(NC3CCCCC3)c3cccc1c23	55.6
SMILES	MgrA DNA FP
CC(=O)Nc1ccc(C(C)C)cc1	i
CCOC(=O)/C(C#N)=C(/N)c1cc2cc(Br)cc(Br)c2oc1=O	i
CC(C)CCNc1ncnc2c1nc1n2CCCCC1	i
CCc1ccc(-c2nn(-c3ccccc3)cc2/C=C2\SC(=S)NC2=O)cc1	i
Cc1ccc(C)n1C(CC(=O)O)c1ccc2c(c1)OCO2 (stereo not given)	52.6
Clc1ccc(-c2nc(N3CCCCC3)c3ccccc3n2)cc1	i
O=C(OCC1c2ccccc2-c2ccccc21)ON1C(=O)CCC1=O	68
CC(C)c1ccc(C2C(C#N)=C(N)C(C#N)(C#N)C3=CCN(C)CC32)cc1 (stereo not given)	i
O=C(Nc1ccc(F)cc1)c1ccncc1	i
COc1ccc(CNc2cc(C)cc(C)c2)cc1	i
CN(C)CCCNc1ncnc2ccc(Br)cc12	i
CC(=O)NN1C(=O)c2cccc3c(N(C)C)ccc(c23)C1=O	60.6
O=C(Nc1cccnc1Cl)c1ccc(Oc2ccccc2)cc1	i
CN(C)C(=O)CSc1nc2ccc(Cl)cc2o1	i
O=C(/C=C/c1ccccc1)/C=C/c1ccco1	i
O=C(CSCc1ccccc1)Nc1cccc(-c2cn3cccnc3n2)c1	i
C=CCOc1cc(=O)[nH]c2ccccc12	i
O=C(O)c1ccc(N2C(=O)CCC2=O)cc1	i
CC(Oc1ccccc1)C(=O)N1c2ccccc2CC1C (stereo not given)	i
Cc1ccc(C)n1-c1sccc1C(=O)CC#N	i
O=C1c2ccc(S(=O)(=O)O)cc2-c2nc(-c3ccccc3)nc3ccc(Cl)c1c23	81
O=C1c2ccccc2-c2nc(-c3ccccc3)cc3cccc1c23	i
COc1ccc(N2C(=O)/C(=C\c3ccc(C(C)C)cc3)C(=O)NC2=S)cc1	i
COc1ccc(C2C(C(=O)NCCCN3CCCCCC3)CCC(=O)N2c2ccc(OC)cc2)cc1 (stereo not given)	i
CCCc1c(C)[nH]c2ccc(C(=O)O)cc2c1=S	54
SMILES	MgrA DNA FP
COC(=O)C1=C(C)N2[C@@H](C=C1)[C@@](C#N)(C(N)=O)[C@@H](c1ccccc1)[C@@H]2C(=O)OC	60.0
COC(C(=O)NCc1cccnc1)c1ccccc1 (stereo not given)	i
CCOc1ccc(N/C=C/C(=O)c2ccco2)cc1	i
CN(C)c1ccc2c3c(cccc13)C(=O)N(c1nc3ccccc3[nH]1)C2=O	i
O=c1cc(-c2cc(Cl)cc3c2OCOC3)oc2ccc(F)cc12	i
O=C(/C=C/c1ccco1)Nc1cccc(NC(=O)/C=C/c2ccco2)n1	i
CCSc1nc(C)c2cc(OC)ccc2n1	i
Cc1ccc(C)n1-c1cccc(N)c1	i
COc1cccc(-n2cc(C(=O)N(Cc3ccccc3)C(C)C)c3ccccc3c2=O)c1	i
O=S(=O)(c1ccc(N2CCC(CNc3nc4ccccc4s3)CC2)cc1)N1CCOCC1	i
O=C(O)c1cc(N2N=C(C(F)(F)F)/C(=C/c3ccc(-c4ccccc4)o3)C2=O)ccc1Cl	57.5
Cc1ccc(C)n1CCC(=O)O	103
C=CCn1c(C(C)Oc2cccc(C)c2)nc2ccccc21 (stereo not given)	i
O=C1C=C(NC2CCCC2)CC(c2ccccc2)C1 (stereo not given)	i
Cc1[nH]c2ccc(C(=O)O)cc2c1C	i
